In the supplement of paper PMC8728848:
The full list was thinned out, with the strongest signals kept by preference.

Columns and labels:
Experiment in all cases: glycan array binding signal (z-score within array); higher = stronger binding
Details in all cases: glycan notation: IUPAC condensed, linker removed
[1] = target: Fuc(a1-2)Gal(b1-4)GlcNAc(b1-6)GalNAc
Procedure, shortened: (§1)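 Columns mapping to the same glycan were averaged after glycan names were converted to IUPAC-condensed notation. The data come from 3228 arrays in the Consortium for Functional Glycomics database, limited to those with an available protein sequence. Binding is reported as a within-array Z-score averaged across arrays of one protein sequence and across linkers.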

[2] = target: Fuc(a1-2)[Gal(a1-3)]Gal(b1-4)GlcNAc(b1-3)GalNAc
Procedure, shortened: as §1

[3] = target: Fuc(a1-2)[GalNAc(a1-3)]Gal(b1-4)GlcNAc(b1-6)GalNAc
Procedure, shortened: as §1

[4] = target: Fuc(a1-2)[GalNAc(b1-3)]Gal
Procedure, shortened: as §1

[5] = target: Fuc(a1-3)[GalNAc(b1-4)]GlcNAc6S
Procedure, shortened: as §1

Gal(a1-3)Gal(b1-4)GlcNAc = target: Gal(a1-3)Gal(b1-4)GlcNAc
Procedure, shortened: as §1

[6] = target: Gal(a1-3)Gal(b1-4)GlcNAc(b1-6)GalNAc
Procedure, shortened: as §1

[7] = target: Gal(b1-3)GlcNAc(b1-3)Gal(b1-4)[Fuc(a1-3)]GlcNAc(b1-6)[Gal(b1-3)GlcNAc(b1-3)]Gal(b1-4)Glc
Procedure, shortened: as §1

[8] = target: Gal(b1-4)GlcNAc(b1-3)Gal(b1-3)GalNAc
Procedure, shortened: as §1

[9] = target: Gal(b1-4)GlcNAc(b1-3)Gal(b1-4)GlcNAc(b1-3)Gal(b1-4)GlcNAc(b1-3)Gal(b1-4)GlcNAc(b1-2)Man(a1-3)[Gal(b1-4)GlcNAc(b1-3)Gal(b1-4)GlcNAc(b1-3)Gal(b1-4)GlcNAc(b1-3)Gal(b1-4)GlcNAc(b1-2)Man(a1-6)]Man(b1-4)GlcNAc(b1-4)[Fuc(a1-6)]GlcNAc
Procedure, shortened: as §1

[10] = target: Gal(b1-4)GlcNAc(b1-3)Gal(b1-4)GlcNAc(b1-3)Gal(b1-4)GlcNAc(b1-3)Gal(b1-4)GlcNAc(b1-3)Gal(b1-4)GlcNAc(b1-3)Gal(b1-4)GlcNAc(b1-2)Man(a1-3)[Gal(b1-4)GlcNAc(b1-3)Gal(b1-4)GlcNAc(b1-3)Gal(b1-4)GlcNAc(b1-3)Gal(b1-4)GlcNAc(b1-3)Gal(b1-4)GlcNAc(b1-3)Gal(b1-4)GlcNAc(b1-2)Man(a1-6)]Man(b1-4)GlcNAc(b1-4)GlcNAc
Procedure, shortened: as §1

[11] = target: Gal(b1-4)GlcNAc(b1-3)Gal(b1-4)[Fuc(a1-3)]GlcNAc(b1-3)Gal(b1-4)[Fuc(a1-3)]GlcNAc
Procedure, shortened: as §1

[12] = target: Gal(b1-4)GlcNAc(b1-3)[Gal(b1-4)GlcNAc(b1-6)]Gal(b1-4)GlcNAc
Procedure, shortened: as §1

[13] = target: Gal3S(b1-4)[Fuc(a1-3)]Glc6S
Procedure, shortened: as §1

[14] = target: Gal3S(b1-4)[Fuc(a1-3)]GlcNAc6S
Procedure, shortened: as §1

GalNAc(a1-3)Gal = target: GalNAc(a1-3)Gal
Procedure, shortened: as §1

GalNAc(b1-3)Gal = target: GalNAc(b1-3)Gal
Procedure, shortened: as §1

[15] = target: GalNAc(b1-3)Gal(a1-4)Gal(b1-4)GlcNAc(b1-3)Gal(b1-4)Glc
Procedure, shortened: as §1

[16] = target: GalNAc(b1-3)Gal(a1-6)Gal(b1-4)Glc
Procedure, shortened: as §1

GalNAc(b1-4)GlcNAc6S = target: GalNAc(b1-4)GlcNAc6S
Procedure, shortened: as §1

GalNAc4S6S(b1-4)GlcNAc = target: GalNAc4S6S(b1-4)GlcNAc
Procedure, shortened: as §1

[17] = target: Glc(a1-6)Glc(a1-6)Glc(a1-6)Glc
Procedure, shortened: as §1

[18] = target: GlcNAc(a1-4)Gal(b1-4)GlcNAc(b1-3)Gal(b1-4)Glc
Procedure, shortened: as §1

[19] = target: GlcNAc(b1-3)Gal(b1-4)GlcNAc(b1-3)Gal(b1-4)GlcNAc(b1-3)Gal(b1-4)GlcNAc(b1-3)Gal(b1-4)GlcNAc(b1-2)[GlcNAc(b1-3)Gal(b1-4)GlcNAc(b1-3)Gal(b1-4)GlcNAc(b1-3)Gal(b1-4)GlcNAc(b1-3)Gal(b1-4)GlcNAc(b1-6)]Man(a1-6)[GlcNAc(b1-3)Gal(b1-4)GlcNAc(b1-3)Gal(b1-4)GlcNAc(b1-3)Gal(b1-4)GlcNAc(b1-3)Gal(b1-4)GlcNAc(b1-2)Man(a1-3)]Man(b1-4)GlcNAc(b1-4)[Fuc(a1-6)]GlcNAc
Procedure, shortened: as §1

[20] = target: GlcNAc(b1-3)Gal(b1-4)GlcNAc(b1-6)[GlcNAc(b1-3)Gal(b1-3)]GalNAc
Procedure, shortened: as §1

GlcNAc(b1-3)GalNAc = target: GlcNAc(b1-3)GalNAc
Procedure, shortened: as §1

[21] = target: GlcNAc(b1-3)[GlcNAc(b1-6)]GalNAc
Procedure, shortened: as §1

GlcNAc(b1-6)GalNAc = target: GlcNAc(b1-6)GalNAc
Procedure, shortened: as §1

[22] = target: Kdn(a2-3)Gal(b1-4)[Fuc(a1-3)]GlcNAc
Procedure, shortened: as §1

Man(a1-6)Man = target: Man(a1-6)Man
Procedure, shortened: as §1

[23] = target: Neu5Ac(a2-3)Gal(b1-3)GalNAc(b1-4)[Neu5Ac(a2-8)Neu5Ac(a2-3)]Gal(b1-4)Glc
Procedure, shortened: as §1

[24] = target: Neu5Ac(a2-3)Gal(b1-3)GalNAc6S
Procedure, shortened: as §1

[25] = target: Neu5Ac(a2-3)Gal(b1-3)GlcNAc(b1-2)Man
Procedure, shortened: as §1

[26] = target: Neu5Ac(a2-3)Gal(b1-3)GlcNAc(b1-2)Man(a1-3)[Neu5Ac(a2-3)Gal(b1-3)GlcNAc(b1-2)Man(a1-6)]Man(b1-4)GlcNAc(b1-4)GlcNAc
Procedure, shortened: as §1

[27] = target: Neu5Ac(a2-3)Gal(b1-4)GlcNAc(b1-2)Man(a1-3)[GlcNAc(b1-4)][Neu5Ac(a2-3)Gal(b1-4)GlcNAc(b1-2)Man(a1-6)]Man(b1-4)GlcNAc(b1-4)GlcNAc
Procedure, shortened: as §1

[28] = target: Neu5Ac(a2-3)Gal(b1-4)GlcNAc(b1-2)[Neu5Ac(a2-3)Gal(b1-4)GlcNAc(b1-4)]Man(a1-3)[GlcNAc(b1-4)][Neu5Ac(a2-3)Gal(b1-4)GlcNAc(b1-2)[Neu5Ac(a2-3)Gal(b1-4)GlcNAc(b1-6)]Man(a1-6)]Man(b1-4)GlcNAc(b1-4)GlcNAc
Procedure, shortened: as §1

[29] = target: Neu5Ac(a2-3)Gal(b1-4)GlcNAc(b1-3)[Neu5Ac(a2-3)Gal(b1-4)GlcNAc(b1-6)]GalNAc
Procedure, shortened: as §1

[30] = target: Neu5Ac(a2-3)Gal(b1-4)GlcNAc6S
Procedure, shortened: as §1

[31] = target: Neu5Ac(a2-3)Gal(b1-4)[Fuc(a1-3)]GlcNAc
Procedure, shortened: as §1

[32] = target: Neu5Ac(a2-3)Gal(b1-4)[Fuc(a1-3)]GlcNAc(b1-6)[Gal(b1-3)]GalNAc
Procedure, shortened: as §1

[33] = target: Neu5Ac(a2-3)Gal6S(b1-4)GlcNAc
Procedure, shortened: as §1

Neu5Ac(a2-8)Neu5Ac = target: Neu5Ac(a2-8)Neu5Ac
Procedure, shortened: as §1

[34] = target: Neu5Gc(a2-3)Gal(b1-3)GlcNAc
Procedure, shortened: as §1

B1: Cohesin-hDCIR (Homo sapiens) (protein)
chain: LDDLDAVRIKVDTVNAKPGDTVRIPVRFSGIPSKGIANCDFVYSYDPNVLEIIEIEPGDIIVDPNPDKSFDTAVYPDRKIIVFLFAEDSGTGAYAITKDGVFATIVAKVKEGAPNGLSVIKFVEVGGFANNDLVEQKTQFFDGGANVGDTTEPATPTTPVTTPTTTDDLDAASQKYSQLLEKKTTKELVHTTLECVKKNMPVEETAWSCCPKNWKSFSSNCYFISTESASWQDSEKDCARMEAHLLVINTQEEQDFIFQNLQEESAYFVGLSDPEGQRHWQWVDQTPYNESSTFWHPREPSDPNERCVVLNFRKSPKRWGWNDVNCLGPQRSVCEMMKIHLHHHHHH
[1]
  glycan array binding signal (z-score): 5.99
[2]
  glycan array binding signal (z-score): -0.635
[3]
  glycan array binding signal (z-score): 5.33
[4]
  glycan array binding signal (z-score): 3.31
[5]
  glycan array binding signal (z-score): 0.081
Gal(a1-3)Gal(b1-4)GlcNAc
  glycan array binding signal (z-score): -0.455
[6]
  glycan array binding signal (z-score): 5.08
[7]
  glycan array binding signal (z-score): -0.655
[8]
  glycan array binding signal (z-score): -0.458
[9]
  glycan array binding signal (z-score): 2.82
[10]
  glycan array binding signal (z-score): -0.417
[11]
  glycan array binding signal (z-score): -0.584
[12]
  glycan array binding signal (z-score): -0.335
[13]
  glycan array binding signal (z-score): -0.343
[14]
  glycan array binding signal (z-score): 3.25
GalNAc(a1-3)Gal
  glycan array binding signal (z-score): 1.17
GalNAc(b1-3)Gal
  glycan array binding signal (z-score): 3.75
[15]
  glycan array binding signal (z-score): 4.3
[16]
  glycan array binding signal (z-score): 5.47
GalNAc(b1-4)GlcNAc6S
  glycan array binding signal (z-score): 0.86
GalNAc4S6S(b1-4)GlcNAc
  glycan array binding signal (z-score): -0.659
[17]
  glycan array binding signal (z-score): -0.038
[18]
  glycan array binding signal (z-score): -0.696
[19]
  glycan array binding signal (z-score): -0.597
[20]
  glycan array binding signal (z-score): -0.546
GlcNAc(b1-3)GalNAc
  glycan array binding signal (z-score): -0.415
[21]
  glycan array binding signal (z-score): -0.401
GlcNAc(b1-6)GalNAc
  glycan array binding signal (z-score): 4.02
[22]
  glycan array binding signal (z-score): -0.218
Man(a1-6)Man
  glycan array binding signal (z-score): 3.2
[23]
  glycan array binding signal (z-score): -0.554
[24]
  glycan array binding signal (z-score): 1.41
[25]
  glycan array binding signal (z-score): -0.373
[26]
  glycan array binding signal (z-score): -0.312
[27]
  glycan array binding signal (z-score): -0.66
[28]
  glycan array binding signal (z-score): -0.508
[29]
  glycan array binding signal (z-score): 0.114
[30]
  glycan array binding signal (z-score): -0.518
[31]
  glycan array binding signal (z-score): -0.342
[32]
  glycan array binding signal (z-score): -0.187
[33]
  glycan array binding signal (z-score): -0.608
Neu5Ac(a2-8)Neu5Ac
  glycan array binding signal (z-score): -0.297
[34]
  glycan array binding signal (z-score): -0.174
